# Measurements from the supplement of paper PMC6555819.
# Experiments:
# Assay in all cases: PBM binding z-score (relative to random genomic background probes); higher = stronger binding; sequences stand for … in GC…GCGATTGACAGCGTAGAATGAAGG
# [1] = system: FXR:RXRa (NR concentration 270 nM, RXRa partner concentration 90 nM)
# How it was run: (§1)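 Custom Agilent 4×180K protein-binding microarrays carried double-stranded probes. Their 34-nt variable regions held direct-repeat seeds, single-nucleotide variants, half-site ablations and random human genomic background sequences. Arrays were incubated 1 h with ligand-free nuclear receptor dimers in PBS pH 7.4, 2% milk, 0.02% Triton X-100, 1 mM DTT, 0.2 mg/mL BSA and 0.4 mg/ml salmon testes DNA. Antibodies against each partner (one per run) detected binding, and scanned fluorescence was regression-normalized. Binding z-scores use random background probes as reference.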
# [2] = system: LXRa:RXRa (NR concentration 270 nM, RXRa partner concentration 90 nM)
# How it was run: as §1
# [3] = system: LXRa homodimer (NR concentration 270 nM)
# How it was run: as §1
# [4] = system: LXRb:RXRa (NR concentration 270 nM, RXRa partner concentration 90 nM)
# How it was run: as §1
# [5] = system: LXRb homodimer (NR concentration 270 nM)
# How it was run: as §1
# [6] = system: PPARa:RXRa (NR concentration 270 nM, RXRa partner concentration 90 nM)
# How it was run: as §1
# [7] = system: PPARg:RXRa (NR concentration 180 nM, RXRa partner concentration 90 nM)
# How it was run: as §1
# [8] = system: PPARg:RXRa 270nM:90nM, anti-RXR (NR concentration 270 nM, RXRa partner concentration 90 nM)
# How it was run: as §1
# [9] = system: PPARg:RXRa 30nM:10nM, anti-RXR (NR concentration 30 nM, RXRa partner concentration 10 nM)
# How it was run: as §1
# [10] = system: PPARg:RXRa 90nM:30nM, anti-RXR (NR concentration 90 nM, RXRa partner concentration 30 nM)
# How it was run: as §1
# [11] = system: PPARg:RXRa DBDmut IVT, anti-RXR (DBD mutation: RXRa K156A/R161A, NR concentration 270 nM, RXRa partner concentration 90 nM)
# How it was run: as §1
# [12] = system: PPARg:RXRa IVT, anti-PPARg (NR concentration 270 nM, RXRa partner concentration 90 nM)
# How it was run: as §1
# [13] = system: PPARg DBDmut:RXRa IVT, anti-PPARg (DBD mutation: PPARg1 K132A/R137A, NR concentration 270 nM, RXRa partner concentration 90 nM)
# How it was run: as §1
# [14] = system: PPARg DBDmut IVT, anti-PPARg (DBD mutation: PPARg1 K132A/R137A, NR concentration 270 nM)
# How it was run: as §1
# [15] = system: PPARg homodimer (NR concentration 180 nM)
# How it was run: as §1
# [16] = system: PXR:RXRa (NR concentration 270 nM, RXRa partner concentration 90 nM)
# How it was run: as §1
# [17] = system: PXR homodimer (NR concentration 270 nM)
# How it was run: as §1
# [18] = system: RARa:RXR (NR concentration 270 nM, RXRa partner concentration 90 nM)
# How it was run: as §1
# [19] = system: RARa homodimer (NR concentration 270 nM)
# How it was run: as §1
# [20] = system: RARb:RXRa (NR concentration 270 nM, RXRa partner concentration 90 nM)
# How it was run: as §1
Sequence,PBM binding z-score [1],PBM binding z-score [2],PBM binding z-score [3],PBM binding z-score [4],PBM binding z-score [5],PBM binding z-score [6],PBM binding z-score [7],PBM binding z-score [8],PBM binding z-score [9],PBM binding z-score [10],PBM binding z-score [11],PBM binding z-score [12],PBM binding z-score [13],PBM binding z-score [14],PBM binding z-score [15],PBM binding z-score [16],PBM binding z-score [17],PBM binding z-score [18],PBM binding z-score [19],PBM binding z-score [20]
TATACAGGGTCAAAGGCCAGTGTACGAATGTCGA,6.89,6.1,2.61,4.74,2.33,6.22,8.3,7.38,4.93,7.23,1.89,5.07,2.16,0.623,2.38,4.13,0.622,5.66,0.468,4.57
GCTTGTAGATCAAGGTTAATAAAGACTAAGCTAA,-0.0696,2.14,-0.45,0.661,-0.608,1,1.29,2.36,0.581,1.78,1.14,0.996,-0.734,0.456,-0.133,0.16,0.327,0.282,0.0284,0.519
TCTTGTTGATCAACAGGAGGTTAAGAAAGATCGA,-0.388,1.08,0.0425,0.962,-0.0113,1.21,-0.165,1.01,2.18,2.1,0.718,0.445,1.15,0.996,-0.401,0.703,-0.344,0.688,-0.505,0.432
TCATATAGGTAATACAGGTGTAAGTCGGCATCTA,1.11,1.19,0.352,0.876,0.401,1.28,1.06,2.23,3.93,3,3.63,2.43,1.94,1.17,1,0.767,0.343,0.844,1.25,0.255
CTTCGGAGGACAGAAGGTCAGAGCTGTCCGCTTT,1.6,1.84,-0.0247,0.975,-0.772,1.85,-0.0897,1.07,-0.905,0.484,0.227,0.203,-0.826,-2.02,1.51,1.56,-0.691,2.18,-0.152,3.17
TCTATTAGTTAAAGGGCAACCGACGAGTCCGTTT,0.559,1.45,0.826,1.12,0.427,1.87,1.12,3.36,3.9,3.45,2.36,0.552,0.374,1.04,1.7,1.32,0.941,1.18,1.13,2.47
CCGACTAGGGCATAAGGTTACCATAAGCCAGCCC,0.247,2.13,-0.18,1.02,-0.736,2.19,2.8,3.77,1.43,3.27,4.2,3.79,-0.186,-0.826,1.57,0.295,-0.287,1.7,-0.466,1.86
TGTCAAAGTTCAAAGGTATCGTAAGTATCCACAC,6.52,6.21,4.75,3.88,1.73,5.28,7.79,7.23,4.93,6.44,-0.2,3.95,0.81,1.08,2.53,5.14,4.92,4.95,1.12,4.91
ACAGACAGGTGATGAAGGTAACTGAGGCTATCAT,0.003,-0.0614,-0.296,-0.234,-0.411,0.0902,0.558,0.0724,-0.0753,0.0172,0.31,0.434,0.949,0.0407,0.301,-0.124,0.0874,0.438,0.583,0.369
GCGACTGGGGCAAAGCAGGTTACCGTAAGGTTGG,-0.0896,0.23,-0.658,0.135,-1.45,1.51,0.866,1.45,-0.363,0.645,4.2,3.74,-0.21,-0.572,0.239,0.503,-0.648,1.73,-1.1,0.922
TCTTGTAGATCTAGCAGGTTAAGAAAGCCTGAGT,0.335,0.398,-0.285,0.453,-0.499,0.695,-0.571,1.22,2.48,1.86,1.5,0.0743,0.126,0.6,-0.214,0.527,0.101,0.57,0.175,0.0972
ACAGACAGGTGAGTGGAGGTAACTCAGCTGGACG,0.578,0.206,-0.47,-0.13,-0.275,0.431,0.557,-0.0456,-0.0591,0.000165,0.56,1.09,-0.327,-0.467,0.425,0.121,-0.151,0.729,-0.053,0.617
GATACAGGGTCAAGGCCAGAGTCCGCGTATTGAT,6.15,4.03,-0.217,3.58,0.0048,5.35,5.26,5.31,1.52,3.89,2.59,3.9,-0.201,-0.204,1.62,3.79,0.344,4.03,0.185,4.39
GCTAGCAGGCCATTTGGGTTACTCAATGACGGGC,-0.367,-0.587,-0.387,-0.709,-0.959,0.0439,0.457,-0.378,-0.68,-0.152,0.933,0.903,-0.422,-0.474,-0.558,-0.229,-0.482,0.178,-0.714,0.189
CCTAGGTGGTCAGGAGGTCACACACCGGATATGA,3.9,3.3,1.72,3.05,0.062,3.95,3.45,3.53,1.29,3.03,0.549,3.02,-0.0513,-0.161,3.26,4.04,1.33,4.78,1.85,3.71
TCATATATGTAAATGCTAGGTGAAAGTCCGATCT,0.494,0.5,0.273,0.561,0.139,0.627,0.741,1.86,3.23,2.59,2.12,0.736,1.47,0.87,-0.136,0.601,0.0676,0.644,0.525,0.329
AGTCAAAGTCCATCTAGGTAACGTAAGATATGCT,0.0265,-0.375,0.0157,-0.0801,-0.0793,0.13,0.685,0.325,0.277,0.00564,0.353,2.15,1.24,0.675,-0.173,-0.246,0.131,0.0232,0.0654,1.37
TAGCCTAGGTCATTCAGTGGCCAGTATAGAAAGC,4.21,3.55,0.592,2.39,0.554,3.44,1.95,2.24,0.522,1.51,1.37,2.7,0.204,-0.521,1.28,1.66,-0.355,2.22,-0.566,3.65
